Hit rate of the full screen: of about 5,500 compounds, about 2,000 (36%) were called active. Inconclusive results (about 18%) are left out. No stated cut-off is given here; in the data, active means normalized growth mostly below about 0.91 (no sharp cut-off); inconclusive means no clear call, values can overlap the other calls; inactive means mostly above about 0.92. The list shows a part of the results.
Assay: chemical genetic growth profiling, strain panel (AID 1159580);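 further: tested at 20 µM; growth read once vehicle control cultures reached saturation at 30 °C; 1 = growth at the plate median or of vehicle wells; lower values mean less growth of the strain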
Conditions: S. cerevisiae deletion strains, growth OD

Measured: normalized growth

CC(C)=CCCC(C)[C@@H]1CC[C@]2(C)C3=C(CC[C@@]12C)C1(C)CC[C@H](O)C(C)(C)C1CC3 (some centres undefined)
inactive: locus YJL187C, strain SWE1 (second series), hits give low values 0.995 | locus YJL187C, strain SWE1, hits give low values 1.06 | locus YJR066W, strain TOR1, hits give low values 0.866 | locus YKL068W, hits give low values 1.04 | locus YKL085W, strain MDH1 (second series), hits give low values 1.03 | locus YKL085W, strain MDH1, hits give low values 1.03 | locus YKL160W, strain elf1, hits give low values 1.03 | locus YKR001C, strain vps1, hits give low values 0.979 | locus YLL001W, strain dnm1, hits give low values 1.07 | locus YLL041C, strain sdh2, hits give low values 1.06 | locus YLR027C, strain aat2, hits give low values 1.07 | locus YLR039C, strain RIC1, hits give low values 1.24 | locus YLR058C, strain SHM2, hits give low values 0.996 | locus YLR102C, strain apc9, hits give low values 1.05 | locus YLR113W, strain HOG1, hits give low values 0.866 | locus YLR221C, strain rsa3, hits give low values 1.06 | locus YLR258W, strain gsy2, hits give low values 1.07 | locus YLR268W, strain sec22, hits give low values 0.973 | locus YLR320W, strain mms22, hits give low values 1.05 | locus YLR330W, strain CHS5, hits give low values 1.06 | locus YLR342W, strain FKS1, hits give low values 1.05 | locus YLR357W, strain rsc2, hits give low values 1.13 | locus YLR370C, strain arc18, hits give low values 1.07 | locus YLR371W, strain rom2, hits give low values 1.06 | locus YLR384C, strain iki3, hits give low values 1.07 | locus YLR418C, strain cdc73, hits give low values 1.15 | locus YML016C, strain PPZ1, hits give low values 1.06 | locus YML032C, strain rad52, hits give low values 0.946 | locus YML120C, strain ndi1, hits give low values 1.03 | locus YML124C, strain tub3, hits give low values 1.06 | locus YMR058W, strain fet3, hits give low values 1 | locus YMR078C, strain ctf18, hits give low values 1.08 | locus YMR125W, strain sto1, hits give low values 1.07 | locus YMR129W, hits give low values 1.06 | locus YMR205C, strain PFK2, hits give low values 1.04 | locus YMR223W, strain ubp8, hits give low values 0.971 | locus YMR231W, strain pep5, hits give low values 1.04 | locus YNL067W, strain RPL9B, hits give low values 1.02 | locus YNL071W, strain lat1, hits give low values 1.04 | locus YNL128W, strain TEP1, hits give low values 0.996 | locus YNL183C, strain NPR1, hits give low values 0.846 | locus YNL209W, strain ssb2, hits give low values 1.06 | locus YNL248C, strain rpa49, hits give low values 1.01 | locus YNL250W, strain rad50, hits give low values 0.996 | locus YNL271C, strain bni1, hits give low values 1.01 | locus YNL298W, strain CLA4, hits give low values 0.917 | locus YNL307C, strain MCK1, hits give low values 1.03 | locus YNL322C, strain KRE1 (second series), hits give low values 1.08 | locus YNR049C, strain mso1, hits give low values 1.08 | locus YNR052C, strain pop2, hits give low values 0.968 | locus YOL012C, strain htz1 1.41 | locus YOR001W, strain rrp6, hits give low values 1.02 | locus YOR061W, strain CKA2, hits give low values 0.994 | locus YOR069W, strain VPS5, hits give low values 1.05 | locus YOR070C, strain gyp1, hits give low values 1.05 | locus YOR083W, strain WHI5, hits give low values 0.994 | locus YOR106W, strain vam3, hits give low values 0.939 | locus YOR136W, strain idh2, hits give low values 1.02 | locus YOR144C, strain elg1, hits give low values 1.02 | locus YOR231W, strain MKK1, hits give low values 0.874 | locus YOR270C, strain vph1, hits give low values 0.839 | locus YOR290C, strain snf2, hits give low values 0.992 | locus YOR316C, strain cot1, hits give low values 1.06 | locus YPL051W, strain arl3, hits give low values 1.02 | locus YPL078C, strain atp4, hits give low values 1.02 | locus YPL240C, strain hsp82, hits give low values 1.05 | locus YPL256C, strain CLN2, hits give low values 0.994 | locus YPR119W, strain clb2, hits give low values 1.07 | locus YPR141C, strain kar3, hits give low values 1.05 | locus YPR163C, strain tif3, hits give low values 0.975 | locus YPR167C, strain met16, hits give low values 1.03 | strain wtn01, hits give low values 0.949
active: locus YKL009W, strain mrt4, hits give low values 0.775 | locus YKR026C, strain gcn3, hits give low values 1.09 [resistant] | locus YKR091W, strain srl3, hits give low values 1.1 [resistant] | locus YLL026W, hits give low values 1.07 [resistant] | locus YLR262C, strain YPT6 (second series), hits give low values 0.822 | locus YMR307W, strain GAS1, hits give low values 1.42 [resistant] | locus YNL233W, strain BNI4, hits give low values 1.13 [resistant] | locus YOL147C, strain pex11, hits give low values 1.1 [resistant] | locus YOR080W, strain dia2, hits give low values 1.09 [resistant] | locus YOR184W, strain ser1, hits give low values 0.85 | locus YOR265W, strain rbl2, hits give low values 1.07 [resistant] | locus YPL106C, strain sse1, hits give low values 1.26 [resistant]

— PubChem BioAssay AID1159580 (chemical genetic matrix, 2015)
